PubChem BioAssay AID1259343 (VanderVen Lab, College of Veterinary Medicine, Cornell …, 2017)
Screen size: about 6,200 compounds; about 2,900 (47%) were called active. So high a share suggests a set chosen from earlier hits. The list shows a part of the results. Unmarked numbers belong to inactive results. Rule as the data show it: active = inhibition above about 50%; inactive = the rest.

assay: Mycobacterium tuberculosis growth inhibition, primary screen (AID 1259343); conditions: inhibition: at 10 µM, active compounds read high; outcome: 10 uM

| SMILES | inhibition |
| --- | --- |
| O=C1NC(=NN=Cc2cccnc2)SC1Cc1ccc(SC(F)F)cc1 (configuration not stated) | 35.2% |
| O=C(NS(=O)(=O)c1cncc(Br)c1)c1ccc(OC(F)(F)F)cc1 | 18.9% |
| COc1c(Br)cc(Cl)cc1NCc1c(C)noc1C | 14% |
| O=C(O)c1cnc(-c2ccc(C(F)(F)F)cc2)s1 | 60.4% (active) |
| CC1CCc2c(Cl)cc(Cl)c(O)c2N1 (configuration not stated) | 103% (active) |
| Cc1nc(-c2ccc(NC(=O)COC3CCCCC3)cc2)cs1 | 95% (active) |
| CC(O)c1cnc(-c2ccc(Br)cc2)s1 (configuration not stated) | 35.9% |
| c1ccc(N2CCC(=NC3=NCCCCC3)N2)cc1 | 4.7% |
| O=C1c2ccccc2C(=O)C1c1ccnc2ccccc12 | -13.4% |
| Fc1ccc(F)c(NC(=S)NC2CCCCC2)c1 | 42% |
| Nc1nc2c3ccccc3nc(-c3ccccc3)n2n1 | 83.3% (active) |
| CC(NCc1cn[nH]c1-c1ccc(-c2ccccc2)cc1)c1ccc(F)cc1 (configuration not stated) | 83.9% (active) |
| COc1ccc(C(=O)NC2CC(C)(C)Cc3occc32)cc1 (configuration not stated) | -1.78% |
| Cc1cc(NC(=O)CNCCN2CCCOC2=O)ccc1Cl | 77.5% (active) |
| O=C(NC1CCCC1)c1occc1COc1ccccc1 | 60.1% (active) |
| COC(=O)C1=C(C(=O)OC)SC(=CC(=S)c2ccc(OC)cc2)S1 | 82.8% (active) |
| COc1cc(C)c2c(=O)cc(-c3ccccc3)oc2c1 | 47.7% |
| COC(=O)c1ccc(OC)c(CN2N=NC3C(=O)N(c4ccc(OC)c(Cl)c4)C(=O)C32)c1 (configuration not stated) | 55.6% (active) |
| COc1ccc2c(c1)CC(C(=O)N(C)Cc1ccco1)CO2 (configuration not stated) | -34.5% |
| O=c1c(-c2ccc3c(c2)OCCO3)c(C(F)(F)F)oc2cc(O)ccc12 | 104% (active) |
| O=C(CN1CCN(C(=O)C2CCCO2)CC1)Nc1ccc(-c2ccccc2)cc1 (configuration not stated) | 4.56% |

| SMILES | inhibition |
| --- | --- |
| Cc1cccc(C)c1OCc1cc(C(=O)N2CCCC(c3ccccc3)C2)no1 (configuration not stated) | 47.2% |
| O=[N+]([O-])c1ccccc1NCCNc1cccc2ccccc12 | 26% |
| Cc1ccc(COc2ccc3c(C4CC4)noc3n2)cc1F | 94.2% (active) |
| CCc1c(C)nc(-n2nc(C)cc2NC(=O)c2cc(OC)cc(OC)c2)[nH]c1=O | 101% (active) |
| c1ccc(-c2ccc(C(c3ccccc3)n3ccnc3)cc2)cc1 (configuration not stated) | 79.7% (active) |
| Clc1cccc(-c2ccc3nnc(Cl)nc3c2)c1 | 101% (active) |
| O=C(C=Cc1ccc2c(c1)OCO2)c1ccc(Cl)cc1Cl | 73.5% (active) |
| COc1ccccc1N1C(=O)C(Cl)=C(Nc2ccc(S(N)(=O)=O)cc2)C1=O | -0.54% |
| CC(C)(C)c1ccc2c(c1)CC(CNC(=O)/C=C/c1ccccc1)O2 (configuration not stated) | 27.2% |
| CC12CCC(CC1=NNc1nc3ccccc3o1)C2(C)C (configuration not stated) | 83.6% (active) |
| CCOc1ccc(OCCCOc2ccc(CC)cc2)cc1 | -34% |
| COc1cccc(-c2nnn(CCOc3ccccc3F)n2)c1 | 77.6% (active) |
| CC(CCc1ccccc1)N=c1c([N+](=O)[O-])nn(-c2ccccc2)n1O (configuration not stated) | 102% (active) |
| O=C(NCCc1ccc(Cl)cc1Cl)c1cn[nH]c1 | 91.4% (active) |
| N#Cc1nc(C2CC2)oc1N1CCN(C(=O)Nc2ccccc2)CC1 | 21.4% |
| CC(=O)c1cc(CN2CCOC(CCCc3ccccc3)C2)cs1 (configuration not stated) | 28.9% |
| COC(=O)C1CCN(C(=O)COc2ccc(OCc3ccccc3)cc2)CC1 | 81.6% (active) |
| CC(C)(CNC(=O)CCc1ccco1)c1ccc(Br)cc1 | 11.2% |
| c1ccc(-c2noc3nc(NC4CC4)ccc23)cc1 | 44.6% |
| CCCc1cc(=O)[nH]c(-n2nc(C)cc2NC(=O)/C=C/c2cc(OC)c(OC)c(OC)c2)n1 | 99.8% (active) |
| O=C(COc1ccc(Cl)c2ccccc12)NCC(F)(F)F | 17.8% |

| SMILES | inhibition |
| --- | --- |
| COc1cccc(C(C)N(C)Cc2nc(-c3cccc(Cl)c3)oc2C)c1 (configuration not stated) | -0.61% |
| COc1cc(-c2cccc(O)c2)ncn1 | 93.2% (active) |
| O=C(COc1ccc(Cl)cc1)NC1(c2ccccc2)CCC1 | 29.4% |
| O=C(Nc1ccc(-c2ccco2)cc1)C1CCCN(C(=O)CCc2cccs2)C1 (configuration not stated) | inactive |
| CCOC(C)c1nc(CN2CCc3cc(Br)ccc32)cs1 (configuration not stated) | 28.4% |
| CCCCN(CCCC)CCCCSc1ccc(O)cc1 | 74.1% (active) |
| Cc1cc(NC(=O)c2cccc3ccccc23)n(-c2nc(C)c(C)c(=O)[nH]2)n1 | -30.4% |
| COc1cccc(-c2ccccc2NC(=O)C2CCN(Cc3cccc(C)n3)CC2)c1 | 99.6% (active) |
| CCN1CCc2c(sc(NC(C)=O)c2-c2nc3ccccc3s2)C1 | 79.4% (active) |
| Fc1ccccc1-c1noc2nc(NC3CC3)ccc12 | 70.5% (active) |
| CCCc1cc(=O)[nH]c(-n2nc(C)cc2NC(=O)c2cccc3ccccc23)n1 | 102% (active) |
| Cc1nc(-c2ccc(Oc3ccc(C(F)(F)F)cn3)cc2)no1 | 89.7% (active) |
| c1ccc(CCNc2nc(-c3ccco3)nc3ccccc23)cc1 | 8.49% |
| COc1ccc(C2Oc3ccccc3C3CC(c4ccccc4)=NN32)cc1OC (configuration not stated) | -33.1% |
| CC(C)c1cccc(N(C)Cc2cncn2C)c1 | 42.1% |
| Cc1ccc(OP(N)(=O)Oc2ccc(C)cc2)cc1 | -4.77% |
| Cc1ncc(-c2ccc(NC(=O)C3CC3C)cc2)o1 (configuration not stated) | 94.6% (active) |
| c1ccc(-n2nnnc2SCCNc2nc3ccccc3[nH]2)cc1 | 42.9% |
| Cc1nnc2sc(-c3ccccc3NC(=S)NC(=O)c3cc4ccccc4o3)nn12 | 57.4% (active) |
| N[C@@H](C(=O)O)[C@@H](O)[C@H](O)[C@H](O)CO | -6.84% |
